Screening data deposited in PubChem BioAssay by The Scripps Research Institute Molecular Screening Center.
DAX1 inh-1: DAX1 (NR0B1) inhibitors on StAR promoter, primary screen, cell-based, luminescence, SF-1 (NR5A1), full-length DAX-1; HEK293T StAR-luciferase reporter, SF-1/DAX-1 repression relief; inhibition, % at 6.8 µM; actives 1.1% (n = 370,000);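 active means inhibition above the mean over all tested compounds plus 3 SD, cut at about 3.6% in these data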;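 further: higher inhibition means more luminescence from relief of DAX-1 repression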
hgDAF-12 ag: H. glycines DAF-12 receptor agonists, primary screen, cell-based, luminescence, HEK293, GAL4 fusion, UAS-luciferase. actives 1.8% (n = 370,000). activation, % at 6.8 µM. Nuclear hormone receptor DAF-12 (Heterodera glycines), GAL4 fusion. HEK293 GAL4-hgDAF12 UAS-luciferase reporter, agonist luminescence; normalized to butyrate control;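 active means activation above a cutoff set at the mean of all screened compounds plus 3 SD, cut at about 10% in these data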
ssDAF12 agonist: S. stercoralis DAF-12 nuclear receptor activators, primary screen, cell-based, luminescence, HEK293, GRIP1 co-expression, lit1-tk-luc; Nuclear hormone receptor DAF-12 (Strongyloides stercoralis); HEK293 ssDAF-12/GRIP1 lit1-tk-luc reporter; % of 3 µM dafachronic acid response; activation, % at 6.8 µM; actives 1% (n = 370,000);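 active means activation above the mean over all tested compounds plus 3 SD, cut at about 0.9% in these data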
hcDAF-12 act: H. contortus DAF-12 nuclear receptor activators, primary screen, cell-based, luminescence, HEK293, lit1-tk-luc reporter | HEK293 hcDAF-12 lit1-tk-luc reporter; 0% DMSO, 100% Δ7-dafachronic acid | activation, % at 6.8 µM | actives 1.4% (n = 370,000) | AID 652067, 2013;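 active means activation above the mean of all tested compounds plus 3 SD, cut at about 5.5% in these data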
DAX1 inh-2: DAX1 (NR0B1) inhibitors, primary screen, cell-based, HEK293, Gal4-DAX1, luciferase luminescence. Nuclear receptor subfamily 0 group B member 1 (Homo sapiens), P51843. HEK293 Gal4-DAX1 luciferase reporter. inhibition, % at 6.75 µM. actives 0.99% (n = 340,000). AID 504766, 2011;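 active means inhibition above the mean over all tested compounds plus 3 SD, cut at about 4.2% in these data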;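 further: inhibition shows as a rise in luminescence from relieved DAX1 repression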
Target sequence (P51843 207-470 limits assumed): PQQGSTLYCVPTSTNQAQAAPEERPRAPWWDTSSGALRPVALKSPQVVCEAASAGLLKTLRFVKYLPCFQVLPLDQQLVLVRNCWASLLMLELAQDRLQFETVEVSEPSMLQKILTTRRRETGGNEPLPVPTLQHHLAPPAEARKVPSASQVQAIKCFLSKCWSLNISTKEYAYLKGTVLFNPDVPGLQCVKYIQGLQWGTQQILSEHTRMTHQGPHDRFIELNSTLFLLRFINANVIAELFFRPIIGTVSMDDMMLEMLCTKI
hgDAF12 ag: H. glycines DAF-12 receptor agonists, confirmation, cell-based, luminescence, HEK293, GAL4-LBD fusion; shares compounds with hgDAF-12 ag; HEK293 GAL4-hgDAF12 luciferase reporter, agonist mode; percent of butyrate response; activation, % at 6.8 µM; actives 80% (n = 3,300);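 active means mean activation over triplicate wells above the hit cutoff derived from the earlier primary screen, cut at about 11% in these data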
LXR ag 2: LXR agonists, Gal4 luciferase reporter, confirmation, counter-screen for hgDAF-12 agonist project, cell-based, luminescence, HEK293, H. glycines campaign | shares compounds with hgDAF-12 ag | 24 h | activation, % at 6.8 µM | 3,300 tested, under 10 active | AID 743051, 2013;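 active means mean activation of the triplicate above a set limit carried over from the primary screen, none filed active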
Numbers stand for hits; - = inactive; . = not tested or not shown. This is a sample that favours compounds with a hit; in the whole collection about 4.1% have one here.

SMILES	DAX1 inh-1	hgDAF-12 ag	ssDAF12 agonist	hcDAF-12 act	DAX1 inh-2	hgDAF12 ag	LXR ag 2
CCOC(=O)Nc1ccc2c(c1)[C@]1(CC(=O)N(CC(C)C)C1c1ccccc1)C(=O)N2C (stereo not given in full)	-	-	-	-	.	.	.
COc1c(Cl)cccc1-c1cn2ccc(C)cc2n1	-	14	1.3	6.4	-	15	-
COc1ccc(NC(=S)Nc2ncccc2C)cc1OC	-	21	-	-	-	-	-
Oc1ccc(/C=N/NC(=S)Nc2cccnc2)cc1	-	15	-	-	-	11	-
COCCNC(=O)c1noc2c1CCc1cc(OC)ccc1-2	-	14	-	-	-	12	-
Cc1cccc(N=Nc2cnc(N)s2)c1	-	18	-	-	4.4	-	-
S=C(Nc1ccccc1Cl)N1CCCC1	-	-	-	-	-	.	.
CCCS(=O)(=O)Nc1cccc(-c2nc3cccnc3s2)c1	-	-	-	-	-	.	.
C/C(=N\NC(=O)c1cccs1)C(C)(C)C	-	18	-	-	-	-	-
O=C(COC(=O)c1ccccc1Cc1ccccc1)Nc1ccc(SC(F)F)cc1	-	14	-	-	-	17	-
N/C(=N\OC(=O)COc1cc(Cl)c(Cl)cc1Cl)c1ccccn1	-	14	-	-	.	12	-
N=c1oc2ccccc2cc1C(=O)NC1CCCCCC1	-	14	-	-	-	14	-
O=c1[nH]cnc2cc(-c3ccccc3)sc12	-	13	-	-	-	11	-
CC(C)C[C@H]1COc2cc(Br)ccc2S(=O)(=O)N1Cc1cccc(Cl)c1	-	-	-	-	.	.	.
Cc1csc(NC(=O)c2cc3c(s2)CCCCC3)n1	-	-	-	-	-	.	.
C[C@@H]1CCN(C2CC2)S(=O)(=O)c2c(cccc2N2CC[C@H](O)C2)O1	-	-	-	-	.	.	.
C/C(=C\C(=O)c1sccc1Cl)N(C)C	-	15	-	-	-	-	-
COC(=O)[C@]12C[C@H](CC(=O)N3CCN(C(=O)c4ccco4)CC3)C(=O)N(Cc3ccc(Cl)cc3Cl)C1=C[C@H](C1CCCC1)O[C@@H]2C	-	-	-	-	.	.	.
NC(=O)c1ncn([C@@H]2O[C@H](C(=O)Nc3ccc(C(=O)N4CCCCC4)cc3)[C@@H](O)[C@H]2O)n1	-	-	-	-	.	.	.
COc1ccc(N2CCOCC2)c(NC(=O)c2cccs2)c1	-	-	-	-	-	.	.
O=C(N[C@@H](Cc1ccccc1)C(=O)N1CCC2CCN(S(=O)(=O)c3ccccc3)CC21)[C@@H]1CCCN1 (stereo not given in full)	-	-	-	-	.	.	.
Cc1cc(NC(=O)c2cc(C3CC3)on2)no1	-	15	-	-	-	-	-
Cc1nn(C(=O)c2cccs2)c(N)c1-c1ccccc1	3.7	15	-	-	-	17	-
O=C(CC(=O)c1cccs1)c1ccncc1	3.7	25	-	-	-	-	-
Cc1ccc(NC(=O)CSCc2ccc(F)cc2)cc1	-	14	-	-	-	-	-
SMILES	DAX1 inh-1	hgDAF-12 ag	ssDAF12 agonist	hcDAF-12 act	DAX1 inh-2	hgDAF12 ag	LXR ag 2
CCCn1cc(C(=O)Nc2ccc(Oc3cccnc3)cc2)c2ccccc21	-	-	-	-	.	.	.
O=C(NCc1ccc(F)cc1)c1cnn2ccccc12	-	15.7	-	-	-	12.9	-
COC(=O)c1ccn(Cc2ccccc2Cl)n1	-	13.8	-	-	-	-	-
CN(CCO)c1cccc2c1S(=O)(=O)N(Cc1cn(Cc3ccccc3C(F)(F)F)nn1)Cc1ccccc1O2	-	-	-	-	.	.	.
CCCC[C@H]1C2CC(OC(=O)Nc3cc(C)cc(C)c3)C(C2)[C@H]2CCCCN21 (stereo not given in full)	-	-	-	-	.	.	.
CCOC(=O)N/N=C1\CCc2ccccc21	-	15	-	-	-	-	-
CC(C)(C)OC(=O)N/N=C/c1ccc(Br)cc1	4.2	21	-	-	-	16	-
CC(=O)Nc1ccc(NC(=O)COc2ccc3c(c2)CCC3)cc1	-	-	-	-	-	.	.
Cc1ccc2nc(-c3ccc(NC(=O)COCC(=O)O)cc3)sc2c1	-	16	-	-	-	11	-
O=C(NCCc1c[nH]c2ccccc12)OCc1cn(-c2cccc(C(F)(F)F)c2)nn1	-	-	-	-	.	.	.
O=C(Nc1ccc(N2CCCCCC2)cc1)c1ccccc1Cl	-	17	-	-	-	19	-
CCN(CC)CC(O)CNc1ccnc2c(Cl)ccc(Cl)c12 (stereo not given)	-	13	-	-	-	-	-
O=C(Cc1ccccc1)Nc1ccc2c(c1)OC1(CCCC1)O2	-	14	-	-	-	15	-
O=C(NCCc1c[nH]c2ccccc12)OCc1cn(-c2ccc(Cl)cc2)nn1	-	-	-	-	.	.	.
Cc1ccccc1-c1nnc(-c2cccc3ccccc23)o1	-	-	-	-	-	.	.
Cc1cc(/C=N/NC(=O)c2ccoc2C)cc(C)c1O	4.3	18	-	-	4.8	14	-
O=C(c1cc(Cl)cc(Cl)c1)N1CC[C@H]2[C@H](CCCN2Cc2cc(F)cc(F)c2)C1	-	-	-	-	.	.	.
COC(=O)C1CN(Cc2cn(CCOC(C)=O)nn2)CCS(=O)(=O)N1Cc1ccc(OC)cc1 (stereo not given)	-	-	-	-	.	.	.
Cc1ccc(NC(=S)c2nc3ccccc3[nH]2)cc1	-	14	1.0	6.5	-	17	-
Cc1occc1C(=O)N/N=C/c1cccc2ccccc12	-	21	1.0	5.8	-	14	-
Cc1nc(NC(=O)/C=C/c2ccco2)sc1C	-	13	-	-	-	19	-
CC(=O)NC(c1ccccc1)c1nc2ccccc2[nH]1 (stereo not given)	-	-	-	-	-	.	.
COCCCNC(=O)C[C@@H]1C[C@@]2(C(=O)OC)CCCCC=C2N(Cc2ccc3c(c2)OCO3)C1=O	-	-	-	-	.	.	.
O=C1CCCC(O)=C1N=Nc1ccc2c(c1)OCO2	-	14	-	5.9	-	-	-
